Assay results published in PubChem BioAssay (NCI).
This is part of a sample that, as a whole, favours compounds with a hit. Of some 83,000 tested, about 20% had one in any assay.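 Cells were grown in 96-well plates and exposed to the test compound at a single concentration for 48 hours; results are reported as percent growth, with values below 10 considered active.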 Unmarked numbers belong to inactive results. The source made the active and inactive calls.

system: MDA-MB-435 melanoma; assay: NCI-60 one-dose screen, 48 h (100 = growth as untreated, 0 = no growth, -100 = all killed); conditions: 10 µM unless noted
Procedure: Growth inhibition of the MDA-MB-435 human Melanoma tumor cell line is measured as a screen for anti-cancer activity. Cells are grown in 96 well plates and exposed to the test compound for 48 hours. Compounds are tested at a single concentration, which is 10^-5 M for most compounds. The reported endpoint is percent growth (GI% or GIPRCNT), where numbers from 0 - 100% represent growth inhibition, and numbers from -100% - 0 represent cell death. For example, a value of 40 represents 60% growth inhibition. A value of 0 means no net growth occurred over the course of the experiment. A value of -40 indicates 40% of cells at the beginning of the experiment died by the end of the experiment. A value of -100 means all cells are dead at the end of the experiment.
NCI-60 Human Tumor Cell Lines Screen was performed using the standard one-dose NCI protocol, which is described in more detail at https://dtp.cancer.gov/discovery_development/nci-60/default.htm.
Compounds with GIPRCNT values below 10 were considered active. Activity score was based on GIPRCNT using the following formula: […]
Score is 0 for GIPRCNT values of 100 or above, 50 for GIPRCNT values of 0, and 100 for GIPRCNT values of -100.

| Structure (SMILES) | growth |
| --- | --- |
| O=C(CI)Nc1ccc(Br)cc1 | 52% |
| O1[As]2O[As]3O[As]1O[As](O2)O3 | 14.1% |
| C[C@]12CC[C@@H]3C4=C(CC[C@H]3[C@@H]1CC[C@@H]2O)CC(=O)CC4 | 103% |
| Nc1cccc(CC(=O)Nc2ccc(S(=O)(=O)F)cc2)c1 | 89.8% |
| CCCCCCCCCCOc1ccc(C(=O)Oc2ccc(CSP3(=O)OCC4OC(n5ccc(=O)[nH]c5=O)C(F)C4OP(=O)(O)OCC4OC(n5cnc6c(N)ncnc65)C(F)C4O3)cc2)cc1 (stereo not given) | 105% |
| CCC(/C=C(C)/C=C/C(=O)c1c(O)c(-c2ccc(O)cc2)c[nH]c1=O)CO (stereo not given) | 80.9% |
| COC(=O)C(=[N+]=[N-])C(=O)OC | 100% |
| CCCCn1cc(C(=O)/C(C#N)=C/c2cc3ccccc3nc2Cl)c2cc(OC)ccc21 | 101% |
| O=C(CC1(O)C(=O)Nc2ccc(F)cc21)c1ccc(C(=O)NCC2CCC3(CC2)OOC2(CCCCC2)OO3)cc1 (stereo not given) | 63.8% |
| CNC(=O)Oc1cccc(N(C)C)c1 | 97.5% |
| COc1cc(C2CC(=O)Nc3nc(N)[se]c32)cc(OC)c1OC (stereo not given) | 105% |
| COc1cc(/C=C\c2cc(OC)c(OC)c(OC)c2)cc(N/C=C\C(=O)c2ccc(OC(F)(F)F)cc2)c1OC | -42.2% (active) |
| C[C@@H]1CC[C@@H]2[C@@H]1[C@H](OC(=O)/C=C/C1CCCCC1)[C@]1(C3CCCCC3)C[C@@H](OC(=O)CO)[C@@]2(C)O1 | 72.9% |
| CCC[CH2][Sn]1([CH2]CCC)[O]C(=O)c2cccc([N+](=O)[O-])c2C(=O)[O]1 | -99.2% (active) |
| N#C[Se]CCN1C(=O)C2C(C1=O)[C@H]1C=C[C@@H]2S1 (stereo not given in full) | -39.2% (active) |
| CC(C)CCC[C@@H](C)[C@H]1CC[C@H]2[C@@H]3CC=C4C[C@@H](OC(=O)Cc5ccc(N(CCCl)CCCl)cc5)CC[C@]4(C)[C@H]3CC[C@]12C | 113% |
| CC(=O)O[C@H]1CC[C@H]2[C@@H]3CC[C@H]4CC=C(C)C[C@]4(C)[C@H]3CC[C@]12C | 106% |
| CC(C)(NC(=O)c1nn(CCCCCF)c2ccccc12)c1ccccc1 | 103% |
| O=C(NCCNC(=O)c1ccc([As](O)O)cc1)c1ccc([As](O)O)cc1 | 104% |
| O=S(=O)(Cl)c1ccccc1 (tested in a mixture with another compound) | 115% |

| Structure (SMILES) | growth |
| --- | --- |
| O=C(CCCN1CCC2(CC1)C(=O)NCN2c1ccc(F)cc1)c1ccc(F)cc1 | 109% |
| CCC[CH2][Sn]([CH2]CCC)([CH2]CCC)[O]C(=O)c1ccc(Cl)cc1Cl | -85.4% (active) |
| CCOc1ccc(C(O)CN(C)Cc2ccccc2)cc1Cl (stereo not given) | 103% |
| [N-]=[N+]=NC(C(=O)O)c1ccccc1 (stereo not given) | 99.9% |
| CC(C)OC(=S)[S-].[Au+].c1ccc([PH+](c2ccccc2)c2ccccc2)cc1 | 30.3% |
| ClCCN(CCCl)C(c1ccccc1)c1ccc(Cl)cc1 (stereo not given) | 88% |
| CN(C)P1(N(C)C)=NP(N(C)C)(N(C)C)=NP(N(C)C)(N(C)C)=N1 | 109% |
| CC(C)C1c2ccc(O)cc2Oc2nc(N)c(C#N)c(N)c21 (stereo not given) | 103% |
| COc1ccc(C2SCC(=O)Nc3c2c(C)nn3-c2nc3ccc(C)cc3s2)cc1O (stereo not given) | -25.5% (active) |
| CN=C(NN)NN | 99.8% |
| S=P(Nc1ccccc1)(Nc1ccccc1)c1ccccc1 | 101% |
| Cc1ccc(C[As+](c2ccccc2)(c2ccccc2)c2ccccc2)cc1 | -10.3% (active) |
| COc1ccc(C2=NN(c3ccccc3)C(c3sc(N(CCCl)CCCl)nc3Cl)C2)cc1 (stereo not given) | 90.5% |
| Clc1ccc(SSC(Cl)(Cl)Cl)cc1 | 105% |
| O=C(O)CNC(=O)c1ccccc1 | 100% |
| O=C1NC(=O)C(Cc2ccccc2)(Cc2ccccc2)C(=O)N1 | 113% |
| N#CC1c2ccccc2C=CN1C(=O)c1ccc(N(CCCl)CCCl)cc1 (stereo not given) | 79.4% |
| CC1(C)CC(=O)CC(C)(C)N1N=O | 112% |
| CC(CC(C#N)(c1ccccc1)c1ccccc1)N1CCOCC1 (stereo not given) | 118% |
| Cc1ccc(C(=O)C2CN(C)CCC2(O)c2ccc(C)cc2)cc1 (stereo not given) | 106% |
